This is a sample that favours compounds with a hit; in the whole collection about 19% have one here.
VP16 counter: Gal4-VP16 reporter inhibition counter-screen; Drosophila S2 Gal4-VP16 UAS-luciferase, luminescence, 20 h; Potency, µM (doses to about 53.6 µM), without a hit: at the top dose activity, negative = inhibition, most hits filed as inhibitors; hit rate 3.5% among 310,000;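 note: Gal4-VP16 expression switched on by copper sulfate through the metallothionein promoter; nearly all actives have a fitted effect of over 50% in size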
TDP1 inh: TDP1 (human) enzyme inhibition | hit rate 0.28% among 350,000 | Potency, µM (top dose mostly 130 µM), without a hit: at the highest dose activity change, negative = inhibition, hits mostly inhibitors | AID 485290 | Q9NUW8 | recombinant TDP1, AlphaScreen DNA substrate cleavage; note: nearly all actives have a fitted effect of over 40% in size
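E. coli-derived human Tdp1, 1 nM final. Cpd preinc 15 min RT; substrate 15 nM final, 5 min RT; AS bead mix 10 ug/ml final, 10 min RT. Signal loss = tyrosine-FITC cleavage. No-enzyme wells = max signal.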
TDP1 cell noCPT: qHTS for Inhibitors of human tyrosyl-DNA phosphodiesterase 1 (TDP1): qHTS in cells in absence of CPT; DT40 Tdp1-/- hTDP1 cells, no CPT, ATP luminescence, 48 h; Potency, µM (series often up to 46.2 µM), for the others: at the highest dose activity change, negative = growth inhibition, most hits filed as inhibitors; hit rate 15% among 420,000; AID 686978, 2013; note: nearly all actives have a fitted effect of over 55% in size
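DT40 Tdp1-/-;hTDP1 cells, no CPT (DMSO vehicle only), 400 cells/well; compounds pin-transferred; ≥48 hr, 37 °C; CellTiter-Glo 30 min RT dark, luminescence read.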
RORg inh: inhibitors of mouse ROR gamma transcriptional activity; Potency, µM (titrated, usually from 53.6 µM), inactives show at the top dose activity change, negative = inhibition, usual class: inhibitors; Drosophila S2 Gal4-RORgamma UAS-luciferase reporter, 20 h; P51450; AID 2551; hit rate 5.4% among 310,000; note: nearly all actives have a fitted effect of over 60% in size
Target sequence (P51450 whole entry, looked up, the tested form may be a part): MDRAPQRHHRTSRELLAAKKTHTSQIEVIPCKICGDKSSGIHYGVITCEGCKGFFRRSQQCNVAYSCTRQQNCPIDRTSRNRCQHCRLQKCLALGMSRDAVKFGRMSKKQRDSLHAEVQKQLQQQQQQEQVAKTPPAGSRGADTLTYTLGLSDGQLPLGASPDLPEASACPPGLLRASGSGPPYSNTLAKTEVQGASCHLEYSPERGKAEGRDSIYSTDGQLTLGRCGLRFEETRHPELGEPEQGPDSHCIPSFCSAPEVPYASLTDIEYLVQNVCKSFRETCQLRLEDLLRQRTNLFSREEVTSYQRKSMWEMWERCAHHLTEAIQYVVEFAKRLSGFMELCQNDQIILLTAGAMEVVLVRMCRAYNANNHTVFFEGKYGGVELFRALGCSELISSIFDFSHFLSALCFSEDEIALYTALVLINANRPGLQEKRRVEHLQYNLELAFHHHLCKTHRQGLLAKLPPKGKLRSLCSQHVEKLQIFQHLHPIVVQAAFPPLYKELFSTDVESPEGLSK
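Drosophila S2 cells stably expressing Gal4-DBD/mouse RORγ fusion under metallothionein promoter plus UAS-luciferase; compound 1 h, then 700 uM CuSO4 induction for 20 h at ambient temperature; inhibition read as reduced luminescence.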
DT40 TDP1 CPT: growth inhibition of DT40 Tdp1-/-;hTDP1 cells with camptothecin (screen for TDP1 inhibitors). chicken DT40 Tdp1-/-;hTDP1 cells + 20 nM CPT, ATP luminescence, 48 h. AID 686979. Potency, µM (doses to about 46.2 µM), for the others: at the top dose activity change, negative = growth inhibition, usual class: inhibitors. hit rate 12% among 420,000; note: nearly all actives have a fitted effect of over 55% in size
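Chicken DT40 Tdp1-/- cells complemented with human TDP1, 400 cells/well, exposed to compounds plus 20 nM camptothecin for at least 48 h at 37 C; viability read as ATP content by CellTiter-Glo luminescence.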
* = called active by the depositor; ? = inconclusive; . = no result shown; ! = not active in a repeat; [ ] = another dose, or the depositor's remark. Calls come from the whole dose curve; as a rule, active = well fitted curve in the direction sought with a large enough effect; inconclusive = small, poorly fitted or top-dose-only effect, or another doubt; inactive = no such curve, though single readings can be large; an effect the other way counts as inactive or inconclusive. % is set by controls: 0 for no effect and ±100 for the full control effect; potency is the fitted concentration of half-maximal effect.

SMILES	VP16 counter	TDP1 inh	TDP1 cell noCPT	RORg inh	DT40 TDP1 CPT
CC(C)(C)n1nnnc1C1c2ccccc2C(=O)N1CCc1c[nH]c2ccccc12 (centres undefined)	.	.	-21%	.	?
COc1ccc(CCN2CC(=O)NC(=O)C2)cc1OC	.	.	16%	.	2%
O=S(=O)(NCc1cccnc1)c1cccc2cccnc12	-11%	9%	-6%	6%	1%
Cc1ccc(-c2cc(C(=O)NCC3CCCO3)c3ccccc3n2)cc1C (centres undefined)	-8%	-3%	5%	-2%	11%
CCOc1ccc2nc(NC3=NC(C)(C)C=C(C)N3)nc(C)c2c1	-16%	3%	?	-41%	?
CCCn1nnnc1NC(=O)c1ccc2ccccc2c1	1µM*	11%	18µM*	1.6µM*	?
COc1ccc(C2C(C(=O)c3cccs3)=C(O)C(=O)N2Cc2cccnc2)cc1OC (centres undefined)	0%	0%	-3%	?	3%
Cc1ccc(Cn2ccnc2SCC(=O)Nc2nc3ccccc3s2)cc1	.	13%	-14%	.	-19%
COc1ccc(/C=C2\Cc3ccccc3C2=O)cc1OC	-14%	6%	?	-1%	-19%
COc1ccc(/C=C2\SC(=S)N(CCCC(=O)N3CCOCC3)C2=O)cc1OC	-23%	5%	?	-11%	2%
O=C(CN1c2ccccc2Sc2ccccc21)NNC(=S)Nc1ccc(Cl)cc1Cl	?	10%	?	13µM*	?
CC(C)C[C@H]1CNC(=S)N1C[C@H]1CCCN1C[C@H](CC(C)C)N1C[C@H](Cc2ccc(O)cc2)N(CCc2ccccc2)C1=S	.	.	18µM*	.	?
CCN(CC)CCOc1ccc(Cc2ccccc2)cc1	-11%	-4%	21µM*!	20%	24µM*!
Cc1c(C(=O)NCCN(C)C)oc2c1-c1nn(Cc3ccccc3Cl)cc1CC2	.	4%	?	.	?
Clc1ccc(-c2nc3n(n2)Cc2ccccc2-3)cc1	-7%	-8%	-17%	-3%	-15%
Cc1ccc(-n2c(SCC(=O)NCC3CCCO3)nc3ccccc3c2=O)cc1 (centres undefined)	.	1%	-1%	.	?
COc1ccc(-c2ccnc(-n3ncc(C(=O)NCc4ccon4)c3C3CC3)n2)cc1F	.	.	23µM*	.	?
COc1cc(/C=N/N=C(N)N)ccc1OCc1ccc(Cl)cc1	-27%[10 µM]	5%	5.8µM*	-105%	6.5µM*
C=CCNC(=O)COc1ccc(Oc2ccccc2)cc1	-7%	-6%	26µM*	2%	15µM*
O=C(COc1ccccc1[N+](=O)[O-])Nc1ccc(NC(=O)c2cc3ccccc3o2)cc1	?	3%	?	?	23µM*
Cc1ccc(C)c(-n2c(Cc3cc(=O)[nH]c(=O)[nH]3)nnc2SCC(=O)NCc2ccco2)c1	.	.	-13%	.	2%
CCn1c(=O)c(C(=O)Nc2ncccc2C)c(O)c2ccccc21	-10%	4%	2.6µM*	-20%	2.3µM*
CCOC(=O)c1[nH]c(C)c(C(=O)OC(C)C(=O)Nc2ncc(Cl)cc2Cl)c1C (centres undefined)	-9%	-4%	?	-4%	18µM*
Cc1nn(Cc2ccc(C(=O)NC(C)(C)C)o2)c(C)c1Br	10µM*	4%	12µM*	?	23µM*
Cc1cc(OC(F)F)ccc1NC(=S)NCCc1ccccc1	10µM*	-1%[56.1 µM]	?	7.9µM*	-6%
SMILES	VP16 counter	TDP1 inh	TDP1 cell noCPT	RORg inh	DT40 TDP1 CPT
Cc1cc(=O)n2nc(N3CCCC(C(=O)NCCc4ccc(Cl)cc4)C3)sc2n1 (centres undefined)	-2%	3%	?	-5%	?
COc1cc(S(=O)(=O)Nc2ccc(C(=O)NCC(=O)O)cc2)ccc1NC(C)=O	-12%	3%	-1%	-10%	6%
O=C(NC1CC(=O)N(c2ccc(Cl)cc2)C1)c1ccc(S(=O)(=O)N2CCOCC2)cc1 (centres undefined)	.	0%	-26%	.	-25%
CC(=O)Nc1ccc2c(c1)nc(C)n2-c1ccccc1	30%	1%	-9%	66%	-8%
Cc1ccc(OCCC(=O)N2CCN(c3ccc(O)cc3)CC2)cc1	3%	.	16µM*	-4%	?
Cc1nn(C)cc1CNc1nc(C)c(-c2ccn(CC3COc4ccccc4O3)n2)s1 (centres undefined)	.	.	21µM*	.	?
CCN(CC(=O)NCc1cccs1)C(=O)c1ccc(S(=O)(=O)N(C)c2ccccc2)cc1	.	0%	?	.	?
O=C(COc1ccccc1)NCC1(N2CCCCC2)CCCCC1	-5%	6%	6%	0%	-1%
O=C(Nc1cccc(S(=O)(=O)N2CCOCC2)c1)c1cn(-c2ccccc2)nc1-c1ccccc1	-4%	2%	23µM*	17%[10 µM]	?
COc1ccccc1CNC(=O)CCCn1nc(C)c2sc3ccccc3c2c1=O	.	0%	-20%	.	-18%
CCOC(=O)N1CCN(S(=O)(=O)c2ccc(C(=O)N(CCN(CC)CC)c3nc4c(C)cccc4s3)cc2)CC1	18%	9%	-28%	15%	?
COc1cc2cnc(-c3ccccc3)c(-c3cc(OC)c(OC)c(OC)c3)c2cc1OC	.	3%	13µM*	.	?
Cc1ccc(NC(=O)C2(NC(=O)c3cccc(N4C(=O)CSC4c4ccccc4)c3)CCCCC2)cc1 (centres undefined)	-6%	2%	-11%	35%	-15%
O=C(ONC(=O)C1C2C=CC(C2)C1C(=O)NOC(=O)c1ccccc1)c1ccccc1 (centres undefined)	.	.	2.9µM*	.	3.3µM*
COc1ccc(Nc2ccc(S(=O)(=O)N3CCCCC3)cc2[N+](=O)[O-])cc1	6%	8%	16µM*	50%	?
CCCC(C)NC(=O)c1ccc(OCc2ccc(Cl)cc2)c(OC)c1 (centres undefined)	-30%	2%	8.2µM*	-32%	?
CCOC(=O)C1=CCC(c2cccc3ccccc23)N(S(=O)(=O)c2ccc(C)cc2)C1 (centres undefined)	.	.	18µM*	.	15µM*
c1ccc(COCCN2CCN(CCOCc3ccccc3)CC2)cc1	9%	1%	?	0%	-25%
S=c1[nH]nc(-c2ccccc2)n1Cc1ccccc1	14µM*	3%	-6%	2.5µM*	-11%
CN1CCN(CC(O)COC(c2ccc(Cl)cc2)c2ccc(Cl)cc2)CC1 (centres undefined)	-4%	.	?	-23%	?
COc1cc2c(cc1OC)C(c1cccs1)N(C(=S)NC(C)C)CC2 (centres undefined)	-9%	2%	15µM*	-6%	?
COc1ccc(S(=O)(=O)Nc2ccc(-n3cnnn3)cc2)cc1Br	.	2%	-23%	.	?
CCOC(=O)[C@H]1[C@H]2COc3ccc(Br)cc3[C@H]2N2C(=O)CNC(=O)[C@@]12C	.	0%	-24%	.	-14%
Cc1ccc2c(Cl)c(C(=O)NCc3cccnc3)sc2c1	0%	-4%	-10%	13%	-29%
